This is part of a sample that, as a whole, favours compounds with a hit. Of some 83,000 tested, about 20% had one in any assay.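 A percent growth of 40 corresponds to 60% growth inhibition; 0 means no net growth; -100 means all cells died. Active threshold: below 10.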 Activity calls are given as the source filed them.
Tests used:
Test in all cases: NCI-60 one-dose screen, 48 h (100 = growth as untreated, 0 = no growth, -100 = all killed)
[1] = tested on: SK-MEL-2 melanoma; details: 10 µM unless noted
[2] = tested on: SN12C renal; details: 10 µM unless noted
[3] = tested on: UO-31 renal; details: 10 µM unless noted
[4] = tested on: TK-10 renal; details: 10 µM unless noted
[5] = tested on: ACHN renal; details: 10 µM unless noted
[6] = tested on: CAKI-1 renal; details: 10 µM unless noted
[7] = tested on: A498 renal; details: 10 µM
[8] = tested on: HL-60(TB) leukemia; details: 10 µM unless noted
[9] = tested on: CCRF-CEM leukemia; details: 10 µM unless noted
[10] = tested on: MOLT-4 leukemia; details: 10 µM unless noted
[11] = tested on: SR leukemia; details: 10 µM unless noted
[12] = tested on: RPMI-8226 leukemia; details: 10 µM unless noted
[13] = tested on: OVCAR-8 ovarian; details: 10 µM unless noted
[14] = tested on: OVCAR-5 ovarian; details: 10 µM unless noted
[15] = tested on: OVCAR-4 ovarian; details: 10 µM unless noted
[16] = tested on: SK-OV-3 ovarian; details: 10 µM unless noted
[17] = tested on: IGROV1 ovarian; details: 10 µM unless noted
[18] = tested on: OVCAR-3 ovarian; details: 10 µM unless noted
[19] = tested on: HS 578T breast; details: 10 µM unless noted
[20] = tested on: EKVX NSCLC; details: 10 µM unless noted

Measured: growth

COc1cc(C=Nc2cccc(C(=O)O)c2)ccc1N(CCCl)CCCl
inactive: [1] 108% | [2] 98.5% | [3] 84.6% | [4] 125% | [5] 81.8% | [6] 95% | [7] 102% | [8] 110% | [9] 102% | [10] 97.9% | [11] 91.9% | [12] 100% | [13] 95.2% | [14] 110% | [15] 114% | [16] 110% | [17] 97% | [18] 105% | [19] 92.8%

COC(=O)[C@@H](C)C[C@H](Cc1ccccc1)NC(=O)c1csc([C@@H](C[C@H](C(C)C)N(C)C(=O)C2(NC(=O)[C@H]3CCCCN3C)CCC2)OC(C)=O)n1
active: [7] -2.79% | [8] -51.8% | [9] 10% | [10] 5.46% | [11] 5.54% | [18] -6.95%
inactive: [1] 29.5% | [20] 31.7% | [2] 29.8% | [3] 43.3% | [5] 28.8% | [6] 27.7% | [12] 13.5% | [13] 27.2% | [14] 24% | [15] 50% | [16] 28.7% | [17] 23.2% | [19] 13%

CCCCNC(c1ccc(Cl)cc1)C(O)c1ccc(Cl)cc1 (centres undefined)
active: [10] 9.52% | [11] -34.2% | [12] -15.1%
inactive: [1] 62.5% | [20] 53.9% | [3] 36.9% | [4] 56.8% | [5] 35.2% | [6] 30.3% | [7] 57.8% | [8] 19.6% | [9] 29.7% | [13] 49% | [14] 56% | [15] 65.9% | [16] 79.6% | [17] 27% | [18] 55.6% | [19] 64.2%

CCCCC1(CCC)C(=O)NC(=S)NC1=O
inactive: [1] 91.2% | [20] 102% | [3] 85.7% | [4] 118% | [5] 94.8% | [6] 97.2% | [7] 129% | [8] 95.5% | [9] 115% | [10] 96.8% | [11] 126% | [12] 104% | [13] 128% | [14] 102% | [15] 95.9% | [16] 109% | [17] 87.9% | [18] 93.3% | [19] 111%

COC(=O)[C@@H](C)C[C@H](Cc1ccccc1)NC(=O)c1csc([C@@H](C[C@H](C(C)C)N(C)C(=O)[C@@H](NC(=O)[C@H]2CCCCN2C)C2CCCCC2)OC(C)=O)n1
inactive: [1] 11.2% | [20] 25% | [2] 12.6% | [3] 31.7% | [5] 11.4% | [6] 14.5% | [13] 14.6% | [14] 23.1% | [15] 36.7% | [17] 22.3%
active: [7] -10.2% | [8] -51.9% | [9] 0.645% | [10] 3.17% | [11] 4.79% | [12] 4.31% | [16] -1.95% | [18] -21.5% | [19] -6.6%

CC[C@@H]1[C@@H](C)O[C@@](O)([C@@H](C)[C@H](O)[C@H](C)[C@H]2OC(=O)/C=C/C=C/[C@H](C)[C@@H]([C@@H](C)[C@@H](O)[C@H](C)[C@@]3(O)C[C@@H](O[C@H]4C[C@@H](O)[C@H](O)C(C)O4)[C@H](CC)[C@@H](C)O3)OC(=O)/C=C/C=C/[C@@H]2C)C[C@H]1O[C@@H]1C[C@@H](O)[C@H](O)C(C)O1 (some centres undefined)
active: [1] -92% | [20] -88.6% | [2] -75.1% | [3] -97% | [5] -96.8% | [6] -98.4% | [7] -97.5% | [8] -73.3% | [9] -61.5% | [10] -72.6% | [11] -49.1% | [12] -65.2% | [13] -75.9% | [14] -88.7% | [15] -95.6% | [16] -96.5% | [17] -71.4% | [18] -98% | [19] -51.5%

CC1=C([Te]c2ccc(O)cc2)C(=O)c2ccccc2C1=O
inactive: [1] 31.2% | [2] 11.5% | [4] 36.1% | [13] 13.6% | [14] 11.8%
active: [20] -57% | [5] 5.62% | [6] -93.3% | [7] -25.8% | [9] -13.4% | [10] -17% | [11] -14.8% | [15] -32.9% | [16] -15.5% | [17] -27% | [18] -63.7% | [19] 8.43%

COC(=O)[C@H](Cc1ccccc1)NC(=O)c1csc([C@@H](C[C@H](C(C)C)N(C)C(=O)[C@@H](NC(=O)[C@H]2CCCN2C)C2CC2)OC(C)=O)n1
active: [8] -44.9% | [9] 4.07% | [10] 5.46% | [11] 6.34% | [18] -3.48%
inactive: [1] 31.2% | [20] 33.4% | [2] 33% | [3] 41.1% | [5] 39.9% | [6] 36.8% | [7] 13.5% | [12] 10.9% | [13] 27.3% | [14] 36.1% | [15] 59.5% | [16] 52.8% | [17] 39.1% | [19] 14.6%

CCOC(=O)CCC(NC(=O)C(Cc1ccc(N(CCCl)CCCl)cc1)NC=O)C(=O)OCC (centres undefined)
active: [1] -64.3% | [2] 3.28% | [5] -33.9% | [8] 9.37% | [10] 5.13% | [18] -17.4%
inactive: [20] 55.4% | [4] 111% | [6] 10.5% | [7] 128% | [9] 17.6% | [12] 30.6% | [13] 44.5% | [14] 42.9% | [15] 61.4% | [16] 135% | [17] 67.2% | [19] 51.8%

CC(=O)[C@H]1CC[C@H]2[C@@H]3CC[C@H]4C[C@H](N)CC[C@]4(C)[C@H]3CC[C@]12C
inactive: [1] 89.8% | [20] 76.9% | [3] 63.1% | [4] 82.6% | [5] 82.9% | [7] 78.6% | [8] 63.4% | [9] 102% | [10] 61.7% | [11] 32.3% | [12] 58.9% | [13] 90% | [14] 82.7% | [15] 84.1% | [16] 109% | [17] 81.6% | [18] 74.5% | [19] 82%

O=C(Nc1ccc([As]=[As]c2ccc(NC(=O)c3ccccc3)cc2)cc1)c1ccccc1 (centres undefined)
active: [1] -81.4% | [20] -69.1% | [3] -96.7% | [4] -98.4% | [5] -92.4% | [6] -80.2% | [7] -97.5% | [8] -53.9% | [10] -27.5% | [11] 0.482% | [13] -82.1% | [14] -89.1% | [15] -43.1% | [16] -81.5% | [17] -40.4% | [18] -94% | [19] -75.8%
inactive: [12] 13.7%

Cc1cc(C)c(CBr)c(C)c1
inactive: [1] 102% | [20] 103% | [3] 85.2% | [4] 98.1% | [5] 104% | [6] 99.1% | [7] 81.4% | [8] 59.7% | [9] 106% | [10] 96.3% | [11] 107% | [12] 100% | [13] 99.4% | [14] 96.6% | [15] 127% | [16] 104% | [17] 99.2% | [18] 113% | [19] 106%

COC(=O)[C@@H](C)C[C@H](Cc1ccccc1)NC(=O)c1csc([C@@H](C[C@H](C(C)C)N(C)C(=O)[C@@H](NC(=O)[C@H]2CCCN2C)C2CC2)OC(C)=O)n1
inactive: [1] 35.8% | [20] 31.1% | [2] 25.2% | [3] 48.2% | [5] 20.8% | [6] 12.7% | [10] 12.3% | [11] 11.2% | [12] 13.9% | [13] 33.4% | [14] 46.8% | [16] 25.7% | [17] 27.1%
active: [7] -0.976% | [8] -36.8% | [9] 6.07% | [18] -34.5% | [19] 3.36%

CCC(=O)Nc1ccc(Cl)c(Cl)c1
inactive: [1] 94.3% | [20] 98.4% | [3] 89% | [4] 86.3% | [5] 98.2% | [6] 96.8% | [7] 89.7% | [8] 92.4% | [9] 103% | [11] 95.5% | [12] 106% | [13] 100% | [14] 92.9% | [15] 118% | [16] 104% | [17] 104% | [18] 107% | [19] 110%

From PubChem BioAssay (NCI)
